For two compounds, Inhibition results are on record in ChEMBL document CHEMBL4513149, “CO-ADD screening of MMV (CH) - MMV compounds” (2021).

Out of some 21,000 compounds screened, fewer than 10 showed an effect of 50% or more. A selection follows. Entries with a potency or affinity are not part of this list.

The test has as its system Acinetobacter baumannii. As to conditions: Concentration 20 uM; ASSAY_TEST Inhibition of Bacterial Growth; detection method Absorption (OD600); MEDIA CAMHB; plate type 384well; NBS; CORNING #3640; time 18 hr.
A word on the Inhibition: it is the percentage by which the read-out fell short of the control. Read a high Inhibition as a strong effect. In turn, `O=C(CN1CCOCC1)Nc1ccc2ncnc(Nc3ccc(OCc4cccc(F)c4)c(Cl)c3)c2c1` yielded an Inhibition of 8.91%.
`Cl.O=C(Nc1ccc(N2CCNCC2)nc1)c1oc(-c2ccccc2)nc1C(F)(F)F` registered an Inhibition of 4.8%.
